Experimental data as given in PubChem BioAssay (NCATS).
Inconclusive results are not listed. Activity calls are given as the source filed them. Unless noted, calls follow the shape of the dose curve; as a rule, active = well fitted curve in the direction sought with a large enough effect; inconclusive = small, poorly fitted or top-dose-only effect, or another doubt; inactive = no such curve, though single readings can be large; an effect the other way counts as inactive or inconclusive.

Columns and labels:
[1] = qHTS assay for measurement of the activity of small molecule inhibitors on Zika virus induced Caspase-3 activity in human iPSC derived neural progenitor cells (hNPCs) (AID 1224857); also: nearly all actives have a fitted effect of over 65% in size
Procedure, shortened: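 After overnight (16–20 h) culture at 350 cells/well, hNPCs get compound, then ZIKV 2 FFU/cell one hour later. Six hours on, Caspase-Glo 3/7 is added and luminescence measured.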

[2] = qHTS assay for measurement of the activity of small molecule inhibitors on Zika virus induced Caspase-3 activity in human astrocytoma cells (AID 1224859)
Procedure, shortened: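 Inhibition of Zika-induced caspase-3/7 activity: SNB-19 cells, 1 h compound pretreatment, ZIKV 2 FFU/cell for 6 h at 37 C, Caspase-Glo luminescence read-out.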

[3] = qHTS assay to identify small molecule inhibitors of chordoma cells - UCH-1 (AID 1259355); also: nearly all actives have a fitted effect of over 55% in size
Procedure, shortened: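 Luminescent ATP read-out (CellTiter-Glo, 30min at room temperature) measured viability of UCH-1 cells exposed for 48hr to test drugs at 15 concentrations, co-dosed with a five-agent combination of auranofin, camptothecin, doxorubicin, rubitecan and topotecan.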

[4] = P-glycoprotein substrates identified in KB-8-5-11 adenocarcinoma cell line, qHTS therapeutic library screen (AID 1346987); also: series mostly up to about 44 µM; nearly all actives have a fitted effect of over 65% in size
Procedure, shortened: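 Steps: plate 500 KB-8-5-11 cells/well in DMEM + 10% FCS (colchicine removed); pin compounds in dose-response; incubate 72 h, 37 degree C, 5% CO2; add CellTiter-Glo, 5 min; read luminescence.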

[5] = NS1 protein of Zika virus - qHTS assay to identify small molecule inhibitors in human HEK 293 cells (AID 1347053); also: series mostly up to about 46 µM; nearly all actives have a fitted effect of over 55% in size
Procedure, shortened: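 Inhibition of NS1 expression was scored in HEK 293 cells given compound 1 h ahead of MR766 virus (MOI = 0.5). Following 24 h at 37 C, two anti-NS1 antibodies generated a TR-FRET signal, scaled between uninfected and infected controls.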

[6] = Natriuretic polypeptide receptor (hNpr1) antagonism - Pilot counterscreen GloSensor control cell line (AID 1347045; calls by dose curve; also: series mostly up to about 38 µM)
Procedure, shortened: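 Luminescence was read before and 20 min after adding 50 uM SNP, which stimulates soluble guanylyl cyclase. The HEK293 cells expressing the GloSensor cGMP sensor had been preloaded with 2% reagent for 2 h and treated with compound.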

[7] = target: Atrial natriuretic peptide receptor 1 (Homo sapiens) (UniProt P16066); assay: Natriuretic polypeptide receptor (hNpr1) antagonism - Pilot screen (AID 1347049; calls by dose curve;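 also: agonist-evoked cGMP luminescence read 20 min after hNppA addition; series mostly up to about 58 µM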)
Chain of Atrial natriuretic peptide receptor 1 (Homo sapiens) (P16066 whole entry, looked up): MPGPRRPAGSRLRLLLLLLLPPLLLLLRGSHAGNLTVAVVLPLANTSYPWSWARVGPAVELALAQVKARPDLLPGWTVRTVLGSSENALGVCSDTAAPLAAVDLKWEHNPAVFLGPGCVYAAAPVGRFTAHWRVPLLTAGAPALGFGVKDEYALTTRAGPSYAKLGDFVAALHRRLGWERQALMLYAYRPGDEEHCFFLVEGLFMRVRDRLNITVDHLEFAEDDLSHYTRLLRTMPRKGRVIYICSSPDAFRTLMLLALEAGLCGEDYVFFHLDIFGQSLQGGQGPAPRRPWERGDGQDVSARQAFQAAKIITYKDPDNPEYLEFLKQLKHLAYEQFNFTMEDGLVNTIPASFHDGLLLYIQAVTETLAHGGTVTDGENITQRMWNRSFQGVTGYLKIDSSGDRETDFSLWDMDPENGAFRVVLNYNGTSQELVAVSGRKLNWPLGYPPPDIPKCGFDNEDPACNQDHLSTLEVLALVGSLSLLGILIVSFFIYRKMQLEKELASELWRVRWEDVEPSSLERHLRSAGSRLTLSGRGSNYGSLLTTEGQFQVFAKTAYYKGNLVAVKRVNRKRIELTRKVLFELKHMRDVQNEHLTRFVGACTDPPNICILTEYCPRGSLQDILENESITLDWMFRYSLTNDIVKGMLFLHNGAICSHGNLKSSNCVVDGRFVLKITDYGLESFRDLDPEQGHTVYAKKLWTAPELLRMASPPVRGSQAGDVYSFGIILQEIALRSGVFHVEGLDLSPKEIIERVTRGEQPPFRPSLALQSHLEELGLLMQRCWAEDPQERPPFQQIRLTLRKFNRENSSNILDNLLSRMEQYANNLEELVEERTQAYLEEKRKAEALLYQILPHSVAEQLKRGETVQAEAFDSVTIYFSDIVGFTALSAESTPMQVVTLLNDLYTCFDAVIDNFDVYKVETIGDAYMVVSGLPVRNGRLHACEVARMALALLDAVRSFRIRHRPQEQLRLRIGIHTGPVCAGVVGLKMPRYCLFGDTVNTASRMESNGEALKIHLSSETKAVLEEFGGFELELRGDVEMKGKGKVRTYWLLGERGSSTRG
Procedure, shortened: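 HEK293 cells co-expressing hNpr1 and the GloSensor pGS-40F cGMP luciferase sensor were preloaded with 2% GloSensor reagent for 2 h. Compounds were added for 30 min at room temperature, then cells were stimulated with 0.1 nM hNppA for 20 min before luminescence readout.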

[8] = target: Atrial natriuretic peptide receptor 2 (Homo sapiens) (UniProt P20594); assay: Natriuretic polypeptide receptor (hNpr2) antagonism - Pilot subtype selectivity assay (AID 1347050; calls by dose curve; also: potency is read from the fitted curve at half-maximal effect)
Chain of Atrial natriuretic peptide receptor 2 (Homo sapiens) (P20594 whole entry, looked up): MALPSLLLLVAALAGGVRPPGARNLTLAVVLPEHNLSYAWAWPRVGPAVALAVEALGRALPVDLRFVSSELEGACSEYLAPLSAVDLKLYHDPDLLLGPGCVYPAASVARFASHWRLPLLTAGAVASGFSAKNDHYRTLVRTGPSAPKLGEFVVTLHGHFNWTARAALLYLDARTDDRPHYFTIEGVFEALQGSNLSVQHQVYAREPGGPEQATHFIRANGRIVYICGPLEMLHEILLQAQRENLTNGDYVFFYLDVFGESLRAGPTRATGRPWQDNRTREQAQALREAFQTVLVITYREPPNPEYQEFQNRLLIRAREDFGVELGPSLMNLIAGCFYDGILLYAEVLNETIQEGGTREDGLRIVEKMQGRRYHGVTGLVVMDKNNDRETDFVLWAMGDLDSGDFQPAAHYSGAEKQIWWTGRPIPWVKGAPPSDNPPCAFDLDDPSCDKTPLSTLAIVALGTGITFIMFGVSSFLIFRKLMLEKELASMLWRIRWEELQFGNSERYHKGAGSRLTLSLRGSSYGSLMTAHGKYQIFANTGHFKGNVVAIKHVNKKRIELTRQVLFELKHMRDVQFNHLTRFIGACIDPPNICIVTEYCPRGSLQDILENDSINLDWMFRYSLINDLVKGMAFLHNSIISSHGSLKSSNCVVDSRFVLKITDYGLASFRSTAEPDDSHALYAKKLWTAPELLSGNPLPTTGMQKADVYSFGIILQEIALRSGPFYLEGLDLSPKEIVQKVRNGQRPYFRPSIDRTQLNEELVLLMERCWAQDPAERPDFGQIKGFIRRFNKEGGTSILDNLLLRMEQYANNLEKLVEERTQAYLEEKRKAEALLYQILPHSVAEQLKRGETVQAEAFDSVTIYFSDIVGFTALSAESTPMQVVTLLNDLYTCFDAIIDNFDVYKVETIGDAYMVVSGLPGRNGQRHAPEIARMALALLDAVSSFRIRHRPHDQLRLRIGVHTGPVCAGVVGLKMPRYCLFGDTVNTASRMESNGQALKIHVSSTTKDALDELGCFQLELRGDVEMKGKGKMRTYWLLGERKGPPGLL
Procedure, shortened: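 cGMP-sensor HEK293/hNpr2 cells; 2% GloSensor reagent 2 h RT; compounds 30 min; baseline luminescence read; 1 nM hNppC agonist 20 min RT; final luminescence read by CCD camera. Antagonism = reduced post-agonist signal.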

[9] = target: T1, Tyrosine-protein phosphatase non-receptor type substrate 1 (Homo sapiens) + Leukocyte surface antigen CD47 (Homo sapiens) (UniProt P78324+Q08722); assay: CD47-SIRPalpha protein protein interaction - LANCE assay qHTS validation (AID 1347057; active = well fitted curve in the direction sought with a large enough effect in the signal ratio, with a control signal flat, not every such curve was filed as active; the % refers to the signal ratio; also: series mostly up to about 38 µM)
T1 sequence (P78324 whole entry, looked up): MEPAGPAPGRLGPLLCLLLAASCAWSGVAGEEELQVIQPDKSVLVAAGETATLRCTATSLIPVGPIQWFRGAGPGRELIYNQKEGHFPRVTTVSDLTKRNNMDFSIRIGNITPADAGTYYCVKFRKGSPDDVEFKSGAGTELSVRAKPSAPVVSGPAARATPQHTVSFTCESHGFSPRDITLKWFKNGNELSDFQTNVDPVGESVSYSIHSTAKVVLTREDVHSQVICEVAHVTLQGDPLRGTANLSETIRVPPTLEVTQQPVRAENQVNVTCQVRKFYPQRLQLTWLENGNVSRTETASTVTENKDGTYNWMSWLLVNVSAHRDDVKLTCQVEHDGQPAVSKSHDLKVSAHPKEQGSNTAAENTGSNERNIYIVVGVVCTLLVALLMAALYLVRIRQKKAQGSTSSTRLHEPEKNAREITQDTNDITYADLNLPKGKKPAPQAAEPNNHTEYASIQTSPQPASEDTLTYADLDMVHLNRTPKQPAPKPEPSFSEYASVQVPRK
T1 sequence (Q08722 whole entry, looked up): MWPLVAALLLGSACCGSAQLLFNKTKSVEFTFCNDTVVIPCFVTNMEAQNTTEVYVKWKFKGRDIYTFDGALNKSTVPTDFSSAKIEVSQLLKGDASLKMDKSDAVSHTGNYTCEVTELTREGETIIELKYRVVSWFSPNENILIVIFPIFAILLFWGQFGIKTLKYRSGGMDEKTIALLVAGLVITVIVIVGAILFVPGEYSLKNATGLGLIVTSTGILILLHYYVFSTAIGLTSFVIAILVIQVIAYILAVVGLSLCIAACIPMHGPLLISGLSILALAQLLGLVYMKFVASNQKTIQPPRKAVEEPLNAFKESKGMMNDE
Procedure, shortened: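 First, His-tagged CD47 and Eu-labelled anti-His antibody met the compound for 30 min; next, site-specifically biotinylated SIRPalpha was added for 30 min; finally streptavidin-APC was added before reading the TR-FRET ratio.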

[10] = target: T1, Tyrosine-protein phosphatase non-receptor type substrate 1 (Homo sapiens) + Leukocyte surface antigen CD47 (Homo sapiens); assay: CD47-SIRPalpha protein protein interaction - HTRF assay qHTS validation (AID 1347058; active = well fitted curve in the direction sought with a large enough effect in the signal ratio, not every such curve was filed as active; the % refers to the signal ratio;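 also: recombinant soluble extracellular CD47 with His tag and biotinylated SIRPalpha domains; series mostly up to about 38 µM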)
Procedure, shortened: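 TR-FRET read (Ch1/Ch2 ratio) of soluble extracellular CD47 and Avi-biotinylated SIRPalpha domains in PBS pH 7.4 with 0.05% IGEPAL; 7-point compound titration. Sequential 30 min room-temperature steps; non-biotinylated SIRPalpha as control inhibitor.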

[11] = qHTS assay to identify small molecule inhibitors of chordoma cells - UCH-2 (AID 1259356); also: series mostly up to about 46 µM

Measured: Potency

CC(O)COc1ccccc1 (stereo unspecified)
inactive: [1] | [2] | [3] | [4] | [5]

Nc1ccc(S(=O)(=O)Nc2ccc(Cl)nn2)cc1
inactive: [1] | [2] | [3] | [4] | [5]

CC(O)CN(CCN(CC(C)O)CC(C)O)CC(C)O (stereo unspecified)
inactive: [1] | [2] | [3] | [4] | [5]

Cc1cc2c(cc1S(N)(=O)=O)S(=O)(=O)CCC2
inactive: [1] | [2] | [3] | [4] | [5]

CC(C)(C)c1onc(OCP(=O)(O)O)c1CC(N)C(=O)O (stereo unspecified)
inactive: [1] | [2] | [6] | [7] | [8] | [9]

CC(C)(C)[C@]1(O)CCN2C[C@H]3c4ccccc4CCc4cccc(c43)[C@@H]2C1
inactive: [1] | [2] | [6] | [7] | [8] | [5] | [9] | [10]

N=c1c[n+](N2CCOCC2)[n-]o1
inactive: [1] | [2] | [6] | [7] | [8] | [5] | [9]

CN(C)CCOC(C)(c1ccccc1)c1ccccn1 (stereo unspecified)
inactive: [1] | [2] | [6] | [7] | [8] | [9] | [10]

NC1[C@H]2CN(c3nc4c(cc3F)c(=O)c(C(=O)O)cn4-c3ccc(F)cc3F)C[C@@H]12 (stereo partly specified)
inactive: [1] | [2] | [11] | [4] | [5] | [9]

C[C@H](NC(CCc1ccccc1)C(=O)O)C(=O)N1CCC[C@H]1C(=O)O (stereo partly specified)
inactive: [1] | [2] | [4] | [9] | [10]

CCN(CC)C(C)CN1c2ccccc2Sc2ccccc21 (stereo unspecified)
inactive: [1] | [2] | [11] | [6] | [7] | [8] | [5] | [9]

CNCCCC1c2ccccc2C=Cc2ccccc21
inactive: [1] | [2] | [11] | [6] | [7] | [5] | [9]

CN(C)CCCN1c2ccccc2Sc2ccc(Cl)cc21
inactive: [1] | [2] | [11] | [6] | [7] | [9]
active: [8] 14.7 µM

NC(=O)c1ncn([C@@H]2O[C@H](CO)[C@@H](O)[C@H]2O)n1
inactive: [1] | [2] | [11] | [7] | [8] | [5] | [9] | [10]

CN(C)CCC=C1c2ccccc2CCc2ccccc21
inactive: [1] | [2] | [6] | [7] | [5] | [9] | [10]

CC(C)C(=O)c1c(C(C)C)nn2ccccc12
inactive: [1] | [2] | [4] | [6] | [7] | [8] | [9] | [10]

CNCCC(Oc1ccc(C(F)(F)F)cc1)c1ccccc1 (stereo unspecified)
inactive: [1] | [2] | [5]

CC(C)c1c(C(=O)Nc2ccccc2)c(-c2ccccc2)c(-c2ccc(F)cc2)n1CC[C@@H](O)C[C@@H](O)CC(=O)O
inactive: [1] | [2] | [4] | [5] | [9] | [10]

CC(C)NC[C@H](O)c1ccc(O)c(O)c1
inactive: [1] | [2] | [6] | [7] | [8] | [5] | [9] | [10]

CN(C)CC[C@@H](c1ccc(Cl)cc1)c1ccccn1
inactive: [1] | [2] | [4] | [7] | [5]
